Laboratory results: PubChem BioAssay
The source made the active and inactive calls.

How the values were obtained:
[1] = test system: PRMT1 (protein arginine N-methyltransferase 1); experiment: small molecules binding arginine methyltransferase PRMT1 – biochemical, small-molecule microarray, 635 nm fluorescence, primary screen (AID 1088); conditions: higher = more signal;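 note: binding of Prmt1 protein to compounds spotted on small-molecule microarray slides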
[2] = growth effects on S. cerevisiae YJM789 – YJM789 clinical isolate, OD600, 24 h, basal, primary screen (AID 1089); conditions: higher = more signal, called active from +8 up or from −8 down;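 note: growth of clinical yeast isolate S. cerevisiae YJM 789 seeded 1000 cells per well; test concentration not given here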
[3] = S. pombe growth modifiers, basal conditions – strain 972, OD600, 24 h, no modulator, primary screen (AID 1090);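 note: basal condition with compound alone and no growth modifier present; test concentration not given here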; conditions: S. pombe 972 growth, higher = more signal, called active from +8 up or from −8 down
[4] = budding yeast growth modifiers under rapamycin – strain BY4716, OD600, 96 h, primary screen (AID 1091); note: test concentration not given here; conditions: S. cerevisiae BY4716 + rapamycin, higher = more signal, called active from +8 up or from −8 down
[5] = target: Torsin-1A-interacting protein 2 (Homo sapiens) (UniProt Q8NFQ8); experiment: small molecules binding lysate-expressed LULL1 – cell lysate, human LULL1 lysate, 635/667 nm fluorescence, primary screen (AID 1092); conditions: small-molecule microarray, hLULL1 lysate binding, 635 nm fluorescence; higher = more signal;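 note: probe is lysate of COS7 cells overexpressing human LULL1; score merges per-feature 667 nm fluorescence with signal-to-noise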
Chain of Torsin-1A-interacting protein 2 (Homo sapiens) (Q8NFQ8 whole entry, looked up): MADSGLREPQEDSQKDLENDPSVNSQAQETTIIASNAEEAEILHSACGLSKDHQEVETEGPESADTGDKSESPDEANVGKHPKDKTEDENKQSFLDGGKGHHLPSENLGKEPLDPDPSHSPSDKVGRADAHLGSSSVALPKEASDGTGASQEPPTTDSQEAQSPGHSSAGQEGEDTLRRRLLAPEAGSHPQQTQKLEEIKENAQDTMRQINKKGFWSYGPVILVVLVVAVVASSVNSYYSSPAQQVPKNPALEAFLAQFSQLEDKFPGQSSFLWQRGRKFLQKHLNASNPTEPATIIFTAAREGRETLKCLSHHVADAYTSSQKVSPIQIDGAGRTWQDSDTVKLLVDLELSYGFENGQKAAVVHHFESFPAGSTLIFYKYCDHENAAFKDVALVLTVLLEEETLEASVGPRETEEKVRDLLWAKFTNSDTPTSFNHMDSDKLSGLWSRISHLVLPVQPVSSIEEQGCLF

[6] = optical density change of DRC41 E. coli – strain DRC41, OD650, 24 h, E. coli filamentation project, primary screen (AID 1093);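 note: MC1000 strain lacking acrAB efflux and sulA so SOS filamentation is blocked; test concentration not given here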; conditions: E. coli DRC41 growth, higher = more signal, called active from +8 up or from −8 down
[7] = probe aLefty2 binding to arrayed compounds – biochemical, biotinylated probe, 635/667 nm fluorescence, primary screen (AID 1094); conditions: small-molecule microarray, higher = more signal;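 note: score merges spot fluorescence near 667 nm with spot signal-to-noise ratio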
[8] = test system: Noggin (protein binding on small-molecule microarray); experiment: small molecules binding Noggin protein – biochemical, 635/667 nm fluorescence, primary screen (AID 1095); conditions: 635 nm fluorescence, higher = more signal;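 note: score merges 667 nm feature fluorescence with signal to noise over triplicate slides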
[9] = target: Neurogenic locus notch homolog protein 3 (Homo sapiens) (UniProt Q9UM47); experiment: small molecules binding NOTCH3 protein – biochemical, 635/667 nm fluorescence, primary screen (AID 1096); conditions: small-molecule microarray, 635 nm fluorescence, higher = more signal
Chain of Neurogenic locus notch homolog protein 3 (Homo sapiens) (Q9UM47 whole entry, looked up): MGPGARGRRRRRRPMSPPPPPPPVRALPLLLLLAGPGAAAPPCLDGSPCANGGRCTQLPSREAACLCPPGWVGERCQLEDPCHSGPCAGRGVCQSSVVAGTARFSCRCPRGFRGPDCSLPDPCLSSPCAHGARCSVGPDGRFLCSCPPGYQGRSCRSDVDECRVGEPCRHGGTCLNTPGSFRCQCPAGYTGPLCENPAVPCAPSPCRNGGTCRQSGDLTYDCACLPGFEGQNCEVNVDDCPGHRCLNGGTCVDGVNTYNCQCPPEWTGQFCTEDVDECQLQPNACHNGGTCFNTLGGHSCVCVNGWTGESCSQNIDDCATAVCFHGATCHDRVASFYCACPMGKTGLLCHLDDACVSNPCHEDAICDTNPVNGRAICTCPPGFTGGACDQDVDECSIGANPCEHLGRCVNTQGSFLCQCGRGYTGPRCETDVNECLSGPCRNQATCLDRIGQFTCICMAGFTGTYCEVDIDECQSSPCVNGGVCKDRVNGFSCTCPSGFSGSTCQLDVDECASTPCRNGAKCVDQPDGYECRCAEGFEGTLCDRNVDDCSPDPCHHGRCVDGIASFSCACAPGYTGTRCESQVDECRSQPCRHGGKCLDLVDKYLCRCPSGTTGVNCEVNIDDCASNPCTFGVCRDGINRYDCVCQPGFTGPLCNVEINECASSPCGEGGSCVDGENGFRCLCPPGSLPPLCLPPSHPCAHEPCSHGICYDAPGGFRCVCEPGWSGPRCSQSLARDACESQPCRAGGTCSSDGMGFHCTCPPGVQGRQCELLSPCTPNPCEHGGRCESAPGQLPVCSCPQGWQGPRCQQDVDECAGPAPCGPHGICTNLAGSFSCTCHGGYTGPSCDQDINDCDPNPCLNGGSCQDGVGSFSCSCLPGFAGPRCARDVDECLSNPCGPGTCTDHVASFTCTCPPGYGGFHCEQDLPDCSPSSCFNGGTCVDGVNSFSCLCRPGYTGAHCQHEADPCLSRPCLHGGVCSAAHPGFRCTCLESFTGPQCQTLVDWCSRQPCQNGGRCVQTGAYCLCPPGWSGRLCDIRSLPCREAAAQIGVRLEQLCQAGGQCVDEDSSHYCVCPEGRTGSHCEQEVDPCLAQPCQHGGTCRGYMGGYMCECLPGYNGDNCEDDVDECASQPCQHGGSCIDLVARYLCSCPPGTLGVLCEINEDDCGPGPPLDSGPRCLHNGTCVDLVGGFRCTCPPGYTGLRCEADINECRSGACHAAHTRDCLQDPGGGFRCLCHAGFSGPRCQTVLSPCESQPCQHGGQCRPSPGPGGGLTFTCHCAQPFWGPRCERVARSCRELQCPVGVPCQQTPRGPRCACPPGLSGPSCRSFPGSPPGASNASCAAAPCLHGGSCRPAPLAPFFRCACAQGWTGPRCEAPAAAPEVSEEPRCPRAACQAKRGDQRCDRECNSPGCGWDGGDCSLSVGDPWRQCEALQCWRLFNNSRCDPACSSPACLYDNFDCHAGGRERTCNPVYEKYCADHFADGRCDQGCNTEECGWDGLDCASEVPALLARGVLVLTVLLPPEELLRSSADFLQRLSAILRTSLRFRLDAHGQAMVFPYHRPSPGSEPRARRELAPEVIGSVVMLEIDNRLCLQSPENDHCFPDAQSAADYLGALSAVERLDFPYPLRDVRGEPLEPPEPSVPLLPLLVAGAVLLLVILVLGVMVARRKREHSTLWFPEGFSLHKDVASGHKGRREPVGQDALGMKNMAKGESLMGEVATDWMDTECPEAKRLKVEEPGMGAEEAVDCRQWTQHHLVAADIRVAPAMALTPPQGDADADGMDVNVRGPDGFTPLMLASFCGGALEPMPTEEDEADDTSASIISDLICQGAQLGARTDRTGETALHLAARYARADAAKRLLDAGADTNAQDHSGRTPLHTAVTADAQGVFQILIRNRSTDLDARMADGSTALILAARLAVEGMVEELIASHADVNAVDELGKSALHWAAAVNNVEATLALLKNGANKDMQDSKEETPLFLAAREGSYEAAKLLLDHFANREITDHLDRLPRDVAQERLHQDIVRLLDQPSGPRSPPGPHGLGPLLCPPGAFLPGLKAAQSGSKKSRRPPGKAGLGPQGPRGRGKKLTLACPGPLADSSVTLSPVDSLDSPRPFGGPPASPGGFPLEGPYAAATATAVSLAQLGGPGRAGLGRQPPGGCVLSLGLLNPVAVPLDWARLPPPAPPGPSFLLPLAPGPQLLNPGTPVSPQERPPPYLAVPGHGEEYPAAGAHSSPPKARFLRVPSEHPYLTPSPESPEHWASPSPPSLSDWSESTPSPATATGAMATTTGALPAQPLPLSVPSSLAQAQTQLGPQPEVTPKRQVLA

[10] = probe aEGFR binding to arrayed compounds – biochemical, biotinylated probe, 635/667 nm fluorescence, primary screen (AID 1097); conditions: small-molecule microarray, higher = more signal;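 note: probe is a biotinylated anti-EGFR antibody binding compounds printed on slides; score combines fluorescence near 667 nm and signal to noise of each spot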
[11] = test system: Plasmodium falciparum Sir2 (PF13_0152, Sir2A); experiment: Plasmodium falciparum Sir2A binding compounds – biochemical, small-molecule microarray, 635 nm fluorescence, primary screen (AID 1098); conditions: fluorescence 635 nm, higher = more signal;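 note: score merges spot fluorescence intensity with its signal-to-noise ratio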
[12] = probe aDKK1 binding to arrayed compounds – biochemical, biotinylated probe, 635/667 nm fluorescence, primary screen (AID 1099); conditions: small-molecule microarray, higher = more signal;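 note: score merges 667nm spot fluorescence with signal to noise across triplicate slides; reference of the scale not given here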
[13] = probe aCHRDL2 binding to arrayed compounds – biochemical, biotinylated probe, 635/667 nm fluorescence, primary screen (AID 1100); conditions: small-molecule microarray, higher = more signal
[14] = change in splice reporter luminescence, either direction, cell-based, HEK293, spliceosome inhibition project, primary screen (AID 1101); conditions: HEK293 splicing luciferase reporter, 24 h, higher = more signal, called active from +8 up or from −8 down;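 note: HEK293 cells carrying a splicing-competent luciferase reporter gene; test concentration not given here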
[15] = target: Fibroblast growth factor 10 (Homo sapiens) (UniProt O15520); experiment: compounds binding fibroblast growth factor 10 – biochemical, small-molecule microarray, 635 nm fluorescence, primary screen (AID 1102); conditions: FGF10 binding, fluorescence 635 nm, higher = more signal
Chain of Fibroblast growth factor 10 (Homo sapiens) (O15520 whole entry, looked up): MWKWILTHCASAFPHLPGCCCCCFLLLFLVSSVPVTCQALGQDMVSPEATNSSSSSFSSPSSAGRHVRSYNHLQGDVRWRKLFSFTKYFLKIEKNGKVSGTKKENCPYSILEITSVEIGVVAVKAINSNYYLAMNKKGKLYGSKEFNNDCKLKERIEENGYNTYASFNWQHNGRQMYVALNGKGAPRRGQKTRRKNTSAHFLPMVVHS

[16] = test system: glycogen synthase kinase-3 (GSK3A per assay name; protocol says GSK3B); experiment: compounds binding glycogen synthase kinase-3 – biochemical, small-molecule microarray, 635 nm fluorescence, GSK3A, primary screen (AID 1103); conditions: fluorescence 635 nm, higher = more signal; note: the record names both GSK3A and GSK3B
[17] = target: Epidermal growth factor receptor (Homo sapiens) (UniProt P00533); experiment: compounds binding epidermal growth factor receptor – biochemical, small-molecule microarray, 635 nm fluorescence, primary screen (AID 1104); conditions: EGFR binding, higher = more signal;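 note: score merges 667 nm emission intensity with spot signal to noise over triplicate slides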
Chain of Epidermal growth factor receptor (Homo sapiens) (P00533 whole entry, looked up): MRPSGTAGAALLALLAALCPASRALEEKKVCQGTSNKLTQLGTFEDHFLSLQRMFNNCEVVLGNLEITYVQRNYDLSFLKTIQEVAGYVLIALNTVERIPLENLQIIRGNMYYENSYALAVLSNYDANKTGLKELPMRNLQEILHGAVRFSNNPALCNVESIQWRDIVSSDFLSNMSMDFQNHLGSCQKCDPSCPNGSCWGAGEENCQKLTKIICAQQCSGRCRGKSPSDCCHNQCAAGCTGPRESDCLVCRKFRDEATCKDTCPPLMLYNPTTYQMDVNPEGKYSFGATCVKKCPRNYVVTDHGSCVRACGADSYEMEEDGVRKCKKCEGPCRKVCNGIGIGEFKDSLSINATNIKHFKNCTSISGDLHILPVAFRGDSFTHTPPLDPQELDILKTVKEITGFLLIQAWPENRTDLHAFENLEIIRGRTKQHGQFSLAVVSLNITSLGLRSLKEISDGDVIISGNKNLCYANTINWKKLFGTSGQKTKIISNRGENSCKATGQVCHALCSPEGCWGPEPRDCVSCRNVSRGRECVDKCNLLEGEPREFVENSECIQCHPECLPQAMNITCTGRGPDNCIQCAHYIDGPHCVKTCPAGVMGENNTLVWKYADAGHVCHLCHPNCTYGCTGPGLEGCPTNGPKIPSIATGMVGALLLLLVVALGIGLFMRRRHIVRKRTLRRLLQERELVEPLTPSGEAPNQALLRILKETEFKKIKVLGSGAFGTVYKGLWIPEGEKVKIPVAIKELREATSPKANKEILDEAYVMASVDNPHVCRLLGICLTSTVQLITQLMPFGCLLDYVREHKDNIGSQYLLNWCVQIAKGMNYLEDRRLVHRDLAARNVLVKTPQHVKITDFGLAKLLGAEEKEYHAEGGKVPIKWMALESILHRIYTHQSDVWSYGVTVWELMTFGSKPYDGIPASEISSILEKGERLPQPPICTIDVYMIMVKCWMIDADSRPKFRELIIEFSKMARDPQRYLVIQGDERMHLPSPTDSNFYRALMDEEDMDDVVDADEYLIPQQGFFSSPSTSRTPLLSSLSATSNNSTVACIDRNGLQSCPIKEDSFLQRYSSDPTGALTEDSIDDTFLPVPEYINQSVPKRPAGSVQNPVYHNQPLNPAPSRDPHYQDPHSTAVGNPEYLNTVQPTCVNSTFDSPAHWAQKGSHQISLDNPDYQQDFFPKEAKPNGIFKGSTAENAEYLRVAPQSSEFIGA

[18] = target: Follistatin-related protein 3 (Homo sapiens) (UniProt O95633); experiment: compounds binding follistatin-related protein 3 – biochemical, small-molecule microarray, 635 nm fluorescence, primary screen (AID 1105); conditions: FSTL3 binding, higher = more signal;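 note: score merges emission near 667 nm and signal to noise per printed spot across three slides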
Chain of Follistatin-related protein 3 (Homo sapiens) (O95633 whole entry, looked up): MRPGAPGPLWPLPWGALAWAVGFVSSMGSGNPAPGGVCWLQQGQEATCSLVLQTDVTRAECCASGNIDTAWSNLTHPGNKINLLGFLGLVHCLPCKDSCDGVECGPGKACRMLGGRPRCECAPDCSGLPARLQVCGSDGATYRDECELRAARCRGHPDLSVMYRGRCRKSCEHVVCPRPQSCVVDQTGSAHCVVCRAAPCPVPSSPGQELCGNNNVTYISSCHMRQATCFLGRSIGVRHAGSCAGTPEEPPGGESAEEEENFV

[19] = target: Dickkopf-related protein 1 (Homo sapiens) (UniProt O94907); experiment: small molecules binding DKK1 protein – biochemical, small-molecule microarray, 635 nm fluorescence scan, primary screen (AID 1106); conditions: higher = more signal;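 note: score merges emission near 667 nm with signal to noise over three replicate slides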
Chain of Dickkopf-related protein 1 (Homo sapiens) (O94907 whole entry, looked up): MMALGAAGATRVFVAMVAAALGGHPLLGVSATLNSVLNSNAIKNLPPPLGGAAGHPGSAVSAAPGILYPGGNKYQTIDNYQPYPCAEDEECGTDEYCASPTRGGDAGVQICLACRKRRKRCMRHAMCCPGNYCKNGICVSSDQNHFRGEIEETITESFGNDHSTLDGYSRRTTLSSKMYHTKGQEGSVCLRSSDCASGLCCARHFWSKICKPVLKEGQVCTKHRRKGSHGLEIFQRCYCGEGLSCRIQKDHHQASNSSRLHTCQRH

[20] = test system: Inhibin beta A chain (activin A); experiment: small molecules binding activin A – biochemical, small-molecule microarray, 635 nm fluorescence scan, primary screen (AID 1107); conditions: INHBA, higher = more signal;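 note: mouse activin A protein probed at 4.33 µg/mL on printed slides; score merges bound-protein fluorescence near 667 nm with spot signal-to-noise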

SMILES | composite z-score [1] | z-score [2] | z-score [3] | z-score [4] | composite z-score [5] | z-score [6] | composite z-score [7] | composite z-score [8] | composite z-score [9] | composite z-score [10] | composite z-score [11] | composite z-score [12] | composite z-score [13] | z-score [14] | composite z-score [15] | composite z-score [16] | composite z-score [17] | composite z-score [18] | composite z-score [19] | composite z-score [20]
O=C(NN=C1C[C@@H](O)[C@@H](O)[C@@H]2[C@@H]3C(=O)N(C[C@@H]4CCCO4)C(=O)[C@@H]3CC[C@H]12)OCc1ccccc1 | -0.166 | 0.387 (inactive) | 0.499 (inactive) | -0.186 (inactive) | 0.126 | 0.52 (inactive) | 0.0061 | -0.284 | -0.696 | -0.19 | 0.278 | 0.545 | 0.768 | 0.0311 (inactive) | -0.132 | -0.658 | -0.0485 | -0.281 | -0.575 | 0.902
CCOC(=O)[C@H](CC(C)C)NC(=O)CCC1CC(OC(=O)NCc2cccc3ccccc23)CC2(CCCC(COC(=O)NCCCN3CCCC3=O)O2)O1 (stereo not given in full) | 1.4 | -0.139 (inactive) | 0.409 (inactive) | -0.224 (inactive) | 1.68 | -0.165 (inactive) | -0.0998 | 0.822 | 1.12 | -0.0238 | 0.389 | -0.171 | -0.38 | -0.406 (inactive) | 0.408 | 0.819 | 0.384 | 0.787 | 0.583 | 0.0612
CCCNC(=O)OC[C@H]1O[C@H](CCON=C(C)CCN2CCCc3nc(C)c(C)cc32)C=C[C@@H]1Oc1ccc(OC)cc1 | 1.55 | -0.663 (inactive) | -0.604 (inactive) | -0.0042 (inactive) | 2.38 | 1.05 (inactive) | 0.0408 | 0.634 | 0.991 | 0.101 | 0.333 | 0.595 | -0.237 | 0.304 (inactive) | 0.653 | 0.73 | 0.509 | 0.605 | 0.687 | 0.491
CCCNC(=O)OC[C@H]1O[C@H](CCON=C(C)CCN2CCc3nc(CC)c(CC)cc3C2)C=C[C@@H]1Oc1ccc(OC)cc1 | 0.285 | -0.348 (inactive) | -2.36 (inactive) | 0.156 (inactive) | 0.73 | 0.004 (inactive) | -0.0539 | 0.559 | -0.286 | -0.0381 | 0.865 | -0.231 | -0.163 | -1.02 (inactive) | -0.423 | -0.687 | 0.159 | 0.125 | 0.192 | 0.886
C[C@@H]1NC(=O)[C@@H](C)COC(=O)[C@H](C)NC(=O)[C@@H](C)COC1=O | 0.455 | -0.335 (inactive) | -0.924 (inactive) | -1.94 (inactive) | 1.03 | -0.0698 (inactive) | -0.0186 | 0.79 | -0.0611 | 0.132 | 0.429 | -0.23 | -0.0595 | -1.35 (inactive) | 0.765 | 0.642 | 0.401 | 1.15 | 0.769 | -0.772
